Source: paper PMC8384837, “Expanding the binding specificity for RNA recognition by a PUF domain”

What follows are sequences tested against PUM1 PUF domain R7-KYK (Homo sapiens, UniProt Q14671 828-1176, S1079K;N1080Y;E1083K) (assay: yeast three-hybrid, YBZ-1, SC-Leu-His + 0.5 mM 3-AT, 4 days). Settings: tags: N-Gal4 AD-HA kept; label: inside an RPR1-promoter hybrid RNA with tandem MS2 sites; ssRNA.
Method in brief: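 Matching RNA elements and Pumilio-1 PUF domain libraries, randomized at the three base-contacting residues of every repeat, were co-expressed from a centromeric plasmid in strain YBZ-1 (LexA–MS2 coat fusion, HIS3 reporter). The repeat regions were PCR-amplified and Illumina-sequenced from cells grown four days on SC-Leu (input) or SC-Leu-His + 0.5 mM 3-AT (selection). The interaction score is the log change in variant frequency from input to selection. It is computed in log2, with a pseudocount of 1 for absent variants.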

Chain of PUM1 PUF domain R7-KYK (Q14671 828-1176 S1079K/N1080Y/E1083K): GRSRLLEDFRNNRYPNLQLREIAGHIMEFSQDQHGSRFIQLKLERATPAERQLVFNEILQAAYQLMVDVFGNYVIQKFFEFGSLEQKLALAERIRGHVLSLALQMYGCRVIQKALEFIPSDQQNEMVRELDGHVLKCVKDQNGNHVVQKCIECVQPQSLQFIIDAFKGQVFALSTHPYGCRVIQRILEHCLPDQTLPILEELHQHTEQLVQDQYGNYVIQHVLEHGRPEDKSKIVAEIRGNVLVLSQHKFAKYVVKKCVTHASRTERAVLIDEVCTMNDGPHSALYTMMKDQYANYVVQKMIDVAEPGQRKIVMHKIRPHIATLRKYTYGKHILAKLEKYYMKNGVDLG

First: GGCUAGAACUAGUGGAUCCCCCGGCGCCCGGCGGCUCGAGCCCGGGUAAGUGUAAAUAGUCUGCAUGCCGCCGGGCGCCAUGCCUGCAGGUCGACUCUAGAAAACAUG
Second: GGCUAGAACUAGUGGAUCCCCCGGCGCCCGGCGGCUCGAGCCCGGGUAAGUAUAAAUAGUCUGCAUGCCGCCGGGCGCCAUGCCUGCAGGUCGACUCUAGAAAACAUG
The binding signal of the first is lower: 2.18 log2 enrichment (interaction score) for the first, 4.11 log2 enrichment (interaction score) for the second.

In the case of “GGCUAGAACUAGUGGAUCCCCCGGCGCCCGGCGGCUCGAGCCCGGGUAAGUCUAAAUAGUCUGCAUGCCGCCGGGCGCCAUGCCUGCAGGUCGACUCUAGAAAACAUG”, the binding signal is reported as 5.83 log2 enrichment (interaction score).
